Results published in PubChem BioAssay.
Activity calls are given as the source filed them. Unless noted, how the calls were made is not given here.

Columns and labels:
[1] = compounds binding Alexa647 anti-His antibody – biochemical, small-molecule microarray, 635 nm fluorescence, artefact control for SMM control protein annotation, primary screen (AID 1128); details: higher = more signal;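 further: score merges feature fluorescence with signal-to-noise for each printed compound spot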
[2] = system: Human papillomavirus type 1a E7 protein (residues 1-88); assay: HPV1a E7 small-molecule binders, primary screen, biochemical, small-molecule microarray, residues 1-88, 635 nm (AID 1129); details: small-molecule microarray binding, fluorescence 635 nm; higher = more signal
[3] = molecular target: Focal adhesion kinase 1 (Homo sapiens) (UniProt Q05397); assay: PTK2 protein binding on printed compound slides – biochemical, small-molecule microarray, 635/667 nm fluorescence, BSA, DTT, primary screen (AID 1130); details: 635 nm fluorescence, higher = more signal;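 further: composite of spot emission at 667 nm and signal to noise over triplicate slides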
Chain of Focal adhesion kinase 1 (Homo sapiens) (Q05397 whole entry, looked up): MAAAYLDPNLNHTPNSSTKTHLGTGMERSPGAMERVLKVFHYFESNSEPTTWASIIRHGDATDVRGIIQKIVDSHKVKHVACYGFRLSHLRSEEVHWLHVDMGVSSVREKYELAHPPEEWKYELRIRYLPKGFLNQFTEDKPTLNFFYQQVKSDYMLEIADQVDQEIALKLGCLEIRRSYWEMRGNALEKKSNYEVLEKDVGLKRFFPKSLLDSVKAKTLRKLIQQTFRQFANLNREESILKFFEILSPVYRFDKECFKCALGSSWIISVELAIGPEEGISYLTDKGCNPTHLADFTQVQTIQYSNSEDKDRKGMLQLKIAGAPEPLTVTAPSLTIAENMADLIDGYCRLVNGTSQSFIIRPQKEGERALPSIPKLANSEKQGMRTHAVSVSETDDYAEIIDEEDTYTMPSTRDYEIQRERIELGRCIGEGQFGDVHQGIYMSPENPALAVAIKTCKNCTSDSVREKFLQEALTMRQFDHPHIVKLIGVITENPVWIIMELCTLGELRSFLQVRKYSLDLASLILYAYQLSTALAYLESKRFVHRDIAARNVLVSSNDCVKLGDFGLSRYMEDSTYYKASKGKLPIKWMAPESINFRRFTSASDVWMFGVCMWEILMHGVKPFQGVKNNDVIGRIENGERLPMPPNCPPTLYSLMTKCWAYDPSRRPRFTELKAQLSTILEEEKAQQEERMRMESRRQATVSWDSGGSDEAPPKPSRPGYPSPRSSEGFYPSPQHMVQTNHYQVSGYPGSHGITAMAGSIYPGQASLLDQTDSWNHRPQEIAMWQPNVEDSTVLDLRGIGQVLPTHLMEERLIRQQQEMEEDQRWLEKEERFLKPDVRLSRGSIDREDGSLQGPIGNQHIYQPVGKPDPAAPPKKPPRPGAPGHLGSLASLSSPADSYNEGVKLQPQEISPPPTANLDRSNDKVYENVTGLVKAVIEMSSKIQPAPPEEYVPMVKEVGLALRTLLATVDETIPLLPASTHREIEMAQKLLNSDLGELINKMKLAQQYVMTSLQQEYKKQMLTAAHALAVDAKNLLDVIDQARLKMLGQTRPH

[4] = system: Fibrinogen (Alexa647-labelled); assay: Alexa647-fibrinogen binding to printed small molecules – biochemical, small-molecule microarray, 635/667 nm fluorescence, artefact control for SMM control-protein annotation, profiling panel (AID 1131); details: fibrinogen-A647 binding fluorescence, higher = more signal;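 further: z-score merges 667 nm fluorescence with per-spot signal-to-noise over triplicate slides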
[5] = molecular target: Follistatin (Homo sapiens) (UniProt P19883); assay: FST protein binding to printed compounds – biochemical, small-molecule microarray, 635/667 nm fluorescence, primary screen (AID 1132); details: 635 nm fluorescence, higher = more signal
Chain of Follistatin (Homo sapiens) (P19883 whole entry, looked up): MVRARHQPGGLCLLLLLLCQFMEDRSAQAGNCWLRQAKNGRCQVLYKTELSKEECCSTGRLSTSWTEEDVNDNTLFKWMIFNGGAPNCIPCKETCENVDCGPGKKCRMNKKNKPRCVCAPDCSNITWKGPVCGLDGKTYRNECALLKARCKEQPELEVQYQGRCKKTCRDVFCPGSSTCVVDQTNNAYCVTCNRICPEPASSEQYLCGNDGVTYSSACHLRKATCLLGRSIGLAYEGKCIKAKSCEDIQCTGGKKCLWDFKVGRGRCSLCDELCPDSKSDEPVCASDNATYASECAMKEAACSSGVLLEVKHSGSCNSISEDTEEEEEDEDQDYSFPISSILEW

[6] = molecular target: Fibroblast growth factor 2 (Homo sapiens) (UniProt P09038); assay: basic fibroblast growth factor binding to printed compounds – biochemical, small-molecule microarray, 635/667 nm fluorescence, primary screen (AID 1133); details: FGF2, fluorescence 635/667, higher = more signal
Chain of Fibroblast growth factor 2 (Homo sapiens) (P09038 whole entry, looked up): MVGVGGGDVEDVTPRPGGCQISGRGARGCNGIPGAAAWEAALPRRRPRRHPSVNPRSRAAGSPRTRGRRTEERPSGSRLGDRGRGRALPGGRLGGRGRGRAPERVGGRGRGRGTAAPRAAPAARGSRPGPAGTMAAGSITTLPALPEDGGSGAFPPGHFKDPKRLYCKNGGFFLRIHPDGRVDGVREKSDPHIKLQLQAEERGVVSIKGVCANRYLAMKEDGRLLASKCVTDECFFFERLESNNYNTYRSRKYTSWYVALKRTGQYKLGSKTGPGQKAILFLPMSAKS

[7] = JC-1 mitochondrial potential readout, lung cancer cells – cell-based, A549, JC-1 fluorescence, basal, 24 h, 100 nL, profiling panel (AID 1138); details: higher = more signal;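 further: A549 lung adenocarcinoma cells under basal conditions with no added stimulus; test concentration not given here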
Lefty1 = Lefty1 protein binding to printed compounds – biochemical, small-molecule microarray, 635/667 nm fluorescence, primary screen (AID 1139); details: fluorescence 635/667, higher = more signal
[8] = system: wheat germ agglutinin (Triticum aestivum), Alexa647-labelled; assay: Alexa647-WGA lectin binding to printed small molecules – biochemical, small-molecule microarray, 635/667 nm fluorescence, artefact control for SMM control-protein annotation, profiling panel (AID 1140); details: WGA-A647 binding, 635 nm fluorescence, higher = more signal;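 further: score merges 667 nm feature emission with signal to noise over triplicate slides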
[9] = molecular target: Luciferin 4-monooxygenase (Photinus pyralis) (UniProt P08659); assay: inhibition of purified Photinus pyralis luciferase – biochemical, luminescence, purified enzyme, 2006 set, primary screen (AID 1141); details: purified firefly luciferase, SteadyGlo luminescence, 30 min; higher = more signal, called active from +8 up or from −8 down;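 further: cell-free assay with purified firefly luciferase at 100 ng per well in PBS; test concentration not given here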
Chain of Luciferin 4-monooxygenase (Photinus pyralis) (P08659 whole entry, looked up): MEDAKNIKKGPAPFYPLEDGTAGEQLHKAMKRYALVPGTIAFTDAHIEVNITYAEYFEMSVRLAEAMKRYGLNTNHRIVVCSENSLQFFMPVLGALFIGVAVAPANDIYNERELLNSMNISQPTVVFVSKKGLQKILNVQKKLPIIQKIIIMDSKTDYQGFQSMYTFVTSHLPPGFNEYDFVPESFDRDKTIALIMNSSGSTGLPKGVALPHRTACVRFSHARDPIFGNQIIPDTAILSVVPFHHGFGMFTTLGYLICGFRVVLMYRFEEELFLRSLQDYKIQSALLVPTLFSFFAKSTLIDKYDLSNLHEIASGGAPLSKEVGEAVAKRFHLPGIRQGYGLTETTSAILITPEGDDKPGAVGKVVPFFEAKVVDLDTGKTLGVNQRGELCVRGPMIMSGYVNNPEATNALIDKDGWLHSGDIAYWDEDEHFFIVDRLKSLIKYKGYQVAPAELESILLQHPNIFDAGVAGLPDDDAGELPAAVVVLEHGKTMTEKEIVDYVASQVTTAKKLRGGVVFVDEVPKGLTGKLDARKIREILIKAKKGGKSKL

[10] = system: Wnt5a (protein binding on small-molecule microarray); assay: small molecules binding Wnt5a protein – biophysical, small-molecule microarray, 635/667 nm fluorescence, primary screen (AID 1142); details: 635 nm fluorescence, higher = more signal;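 further: fluorescence read at 667 nm with signal to noise per printed feature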
[11] = ATP-based viability of Huh7 replicon cells – cell-based, CellTiter-Glo luminescence, basal, 48 h, cytotoxicity control for HCV replication inhibitor project, primary screen (AID 1143); details: higher = more signal, called active from +8 up or from −8 down;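 further: Huh7 hepatoma cells carrying a hepatitis C replication reporter with no stimulus; test concentration not given here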
[12] = Pseudomonas biofilm growth suppression – PAO1 strain, BacTiter-Glo luminescence, LB-PBS, primary screen (AID 1144); details: P. aeruginosa PAO1 biofilm, 12 h, higher = more signal
[13] = basal CRE-LacZ reporter activity in PC12 – cell-based, unstimulated, primary screen (AID 1145); details: no forskolin, luminescence, 4.5 h, higher = more signal, called active from +8 up or from −8 down
[14] = forskolin-driven CRE-LacZ activity in PC12 – cell-based, CRE-LacZ reporter, forskolin-stimulated, primary screen (AID 1146); details: luminescence, 4.5 h, higher = more signal, called active from +8 up or from −8 down;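 further: PC12 cells with 6xCRE LacZ reporter stimulated by forskolin 10 µM; beta-galactosidase reporter signal reflecting CREB driven transcription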
[15] = molecular target: Streptavidin (Streptomyces avidinii) (UniProt P22629); assay: compounds binding control protein streptavidin – biophysical, small-molecule microarray, 635/667 nm fluorescence, artefact control for SMM compound annotation, primary screen (AID 1147); details: higher = more signal;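 further: signal reflects streptavidin binding to arrayed compounds as a control protein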
Chain of Streptavidin (Streptomyces avidinii) (P22629 whole entry, looked up): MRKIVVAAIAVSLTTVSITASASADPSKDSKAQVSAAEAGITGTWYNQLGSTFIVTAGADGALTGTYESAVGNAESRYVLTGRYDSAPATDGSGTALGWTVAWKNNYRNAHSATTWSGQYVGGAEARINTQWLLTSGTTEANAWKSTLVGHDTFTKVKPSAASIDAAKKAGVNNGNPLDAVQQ

[16] = probe aInhba binding on compound microarray – biochemical, small-molecule microarray, 635/667 nm fluorescence, primary screen (AID 1148); details: higher = more signal;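 further: score merges 667nm spot fluorescence with signal-to-noise for antibody binding to printed compounds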
Torsin-1A (Homo sapiens) [17] = molecular target: Torsin-1A (Homo sapiens) (UniProt O14656); assay: TOR1A wild-type binding on microarray – cell lysate, small-molecule microarray, lysate, 635/667 nm, primary screen (AID 1149); details: COS7 hTOR1A-WT lysate, 635 nm fluorescence, higher = more signal
Chain of Torsin-1A (Homo sapiens) (O14656 whole entry, looked up): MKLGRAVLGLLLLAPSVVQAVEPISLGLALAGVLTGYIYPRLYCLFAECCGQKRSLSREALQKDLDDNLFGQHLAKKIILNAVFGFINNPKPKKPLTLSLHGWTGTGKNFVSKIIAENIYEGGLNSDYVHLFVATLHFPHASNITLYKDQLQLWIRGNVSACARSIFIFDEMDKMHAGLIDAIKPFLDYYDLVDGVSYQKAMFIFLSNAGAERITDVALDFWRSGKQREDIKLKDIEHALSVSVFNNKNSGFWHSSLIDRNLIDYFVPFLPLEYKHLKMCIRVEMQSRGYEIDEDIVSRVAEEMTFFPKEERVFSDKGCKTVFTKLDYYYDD

Torsin-1A (Homo sapiens) [18] = molecular target: Torsin-1A (Homo sapiens) (UniProt O14656); assay: torsin A mutant lysate binding on microarrays – cell lysate, small-molecule microarray, COS7 lysate, 635/667 nm fluorescence, primary screen (AID 1150); details: COS7 hTOR1A mutant lysate, 635 nm fluorescence, higher = more signal;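 further: score pools 667 nm emission and signal to noise measuring lysate protein binding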
[19] = system: Sonic hedgehog protein (Shh); assay: Sonic hedgehog microarray binding compounds – biochemical, small-molecule microarray, 635/667 nm fluorescence, primary screen (AID 1151); details: 635 nm fluorescence, higher = more signal;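 further: Shh protein binding to compounds spotted on small-molecule microarray slides; score combines spot fluorescence intensity with signal-to-noise across triplicate slides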

Structure (SMILES)	composite z-score [1]	composite z-score [2]	composite z-score [3]	composite z-score [4]	composite z-score [5]	composite z-score [6]	z-score [7]	composite z-score (Lefty1)	composite z-score [8]	z-score [9]	composite z-score [10]	z-score [11]	z-score [12]	z-score [13]	z-score [14]	composite z-score [15]	composite z-score [16]	composite z-score (Torsin-1A (Homo sapiens) [17])	composite z-score (Torsin-1A (Homo sapiens) [18])	composite z-score [19]
O=c1cccc(-c2ccc3ccccc3c2)o1	-0.829	-0.788	-0.179	-0.656	0.305	-0.276	1.14	-0.123	-0.276	-2.88 (inactive)	-0.0955	-2.3 (inactive)	0.787 (inactive)	0.425 (inactive)	0.0815 (inactive)	0.351	-0.025	-0.0735	-0.0223	0.27
COC(=O)[C@@]1(Cc2ccc(F)cc2)[C@H]2c3cc(C(=O)N4CCCC4)n(CCc4ccc(OC)c(Br)c4)c3C[C@H]2CN1C(=O)c1ccccc1	2.45	1.22	1.32	0.831	1.08	-0.705	-1.58	0.265	1.38	-0.0863 (inactive)	0.375	-3.82 (inactive)	0.839 (inactive)	0.0109 (inactive)	-1.14 (inactive)	2.46	0.431	0.17	0.858	-0.328
COc1ccc([Si](C)(C)[C@@H]2[C@@H](CCO)O[C@]3(C(=O)N(Cc4ccc(N5C(=O)c6cccc7cccc5c67)cc4)c4ccccc43)[C@H]2C)cc1	-0.0225	-0.797	0.138	-0.518	-1.12	-0.753	1.23	-0.536	0.397	-0.604 (inactive)	-0.404	-6.09 (inactive)	-0.0686 (inactive)	4.11 (inactive)	0.201 (inactive)	-0.376	-0.0791	-0.565	-0.535	0.0554
CN(C)CCCC[C@@H]1NC(=O)[C@H]2C[C@@H](C(=O)NCCCCCNC(=O)CS)[C@@H](c3ccc(O)cc3)N2C1=O	0.504	-0.54	-0.0308	-0.293	0.756	0.421	0.64	-0.78	-0.128	-1.25 (inactive)	-0.22	-0.0046 (inactive)	-0.315 (inactive)	0.683 (inactive)	-0.0503 (inactive)	-0.175	-0.208	-0.217	0.239	0.0878
CO[C@H]1O[C@H](CO)[C@@H](OC(=O)Nc2ccccc2-c2ccccc2)[C@H](OC(=O)Nc2ccccc2-c2ccccc2)[C@H]1OC(=O)Nc1ccccc1-c1ccccc1	2.54	1.27	0.464	1.02	1.3	1.63	0.147	0.644	0.745	-1.35 (inactive)	0.764	-3.73 (inactive)	-0.587 (inactive)	1.65 (inactive)	-0.823 (inactive)	0.244	0.243	0.93	0.885	1.61
CCCC[C@@H]1C[C@H]1[C@@H](NC(=O)c1ccccc1)c1ccccc1	1.47	-0.23	0.202	0.244	0.671	0.085	-1.03	-0.235	0.136	1.19 (inactive)	0.209	-0.877 (inactive)	0.727 (inactive)	0.0041 (inactive)	0.79 (inactive)	0.0499	0.401	-0.477	-0.0734	-0.412
CC(C)(C)OC(=O)CC[C@@]1(C(N)=O)N=C(c2ccc(OCCCO)cc2)O[C@@H]1c1ccccc1N=[N+]=[N-]	1.12	0.886	1.1	1.06	1.21	1.12	-0.04	0.512	0.884	-10.5 (active)	0.672	-0.858 (inactive)	0.61 (inactive)	0.204 (inactive)	-0.208 (inactive)	1.12	-0.0695	2.08	1.31	-0.179
CN(C)CCCC[C@@H]1NC(=O)[C@@H]2C[C@H](C(=O)NCCCCCN)[C@H](c3ccc(O)cc3)N2C1=O	0.637	0.732	0.91	0.502	-0.126	-0.585	0.393	-0.318	1.09	-0.806 (inactive)	-0.286	0.202 (inactive)	-0.504 (inactive)	0.549 (inactive)	0.304 (inactive)	1.26	-0.0639	0.424	0.901	-0.631
O=C1O[C@H](c2ccccc2)[C@H](c2ccccc2)N2[C@H]1[C@@H](C(=O)NC[C@H](O)c1ccccc1)[C@]1(C(=O)Nc3ccc(C#CC4(O)CCCCCC4)cc31)[C@H]2c1ccccc1OCCO	1.26	1.19	0.412	0.494	1.26	1.54	-1.24	0.586	0.794	0.361 (inactive)	1.21	-5.52 (inactive)	-0.52 (inactive)	-0.325 (inactive)	-0.349 (inactive)	-0.428	0.214	0.644	1.08	0.877
CC(C)N1C(=O)c2ccccc2[C@](C)(C(=O)NC2CC2)[C@@H]1c1ccc(CO)cc1	1.58	0.875	-0.118	0.803	1.12	0.507	0.378	0.0517	0.497	1.34 (inactive)	0.204	-0.997 (inactive)	-0.723 (inactive)	0.118 (inactive)	0.957 (inactive)	-0.166	-0.2	1.11	0.74	0.889
